NPC1 promoter act: NPC1 promoter activation; AID 485313; Potency, µM (top dose mostly 9.22 µM), inactives show at the top dose activation, usual class: activators; Huh7 NPC1 promoter luciferase reporter, 24 h; 320,000 compounds, 2.4% hits; further: % of control where 0% means no effect; nearly all actives have a fitted effect of over 60% in size
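Huh7 cells stably carrying NPC1 promoter–luciferase, plated in Opti-MEM with 10% FBS for 2 h, were exposed to compound in DMSO for 24 h at 37 °C; luciferase reagent was added for 10 min and luminescence read.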
SMN2 splice enh: enhancers of SMN2 splice variant expression; HEK293 SMN2-luciferase splicing reporter, luminescence, 30-36 h; Potency, µM (highest dose often 46.1 µM), for inactives: at the highest dose activity change, positive = activation, most hits filed as activators; 210,000 compounds, 2.8% hits; further: % of control where 0% means no effect; nearly all actives have a fitted effect of over 55% in size
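HEK293 cells carry an SMN2 […]–luciferase reporter in which exon 7 inclusion puts luciferase in frame. Cells were plated 10-12 h before compound addition, then incubated 30-36 h at 37C. ONE-Glo luminescence was read; sodium butyrate at 4.5 mM final served as control.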
FLuc counter: counter-screen for miR-21 project: firefly luciferase inhibitors or activators | P08659 | purified FLuc, Km substrates, luminescence inhibition | Potency, µM (titrated, usually from 57.5 µM), for the others: at the highest dose activity change, negative = inhibition, usual class: inhibitors | 360,000 compounds, 6.9% hits | AID 588342;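 further: plate controls were vehicle for no effect and reference inhibitor for full effect; nearly all actives have a fitted effect of over 55% in size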
Target sequence (P08659 whole entry, looked up): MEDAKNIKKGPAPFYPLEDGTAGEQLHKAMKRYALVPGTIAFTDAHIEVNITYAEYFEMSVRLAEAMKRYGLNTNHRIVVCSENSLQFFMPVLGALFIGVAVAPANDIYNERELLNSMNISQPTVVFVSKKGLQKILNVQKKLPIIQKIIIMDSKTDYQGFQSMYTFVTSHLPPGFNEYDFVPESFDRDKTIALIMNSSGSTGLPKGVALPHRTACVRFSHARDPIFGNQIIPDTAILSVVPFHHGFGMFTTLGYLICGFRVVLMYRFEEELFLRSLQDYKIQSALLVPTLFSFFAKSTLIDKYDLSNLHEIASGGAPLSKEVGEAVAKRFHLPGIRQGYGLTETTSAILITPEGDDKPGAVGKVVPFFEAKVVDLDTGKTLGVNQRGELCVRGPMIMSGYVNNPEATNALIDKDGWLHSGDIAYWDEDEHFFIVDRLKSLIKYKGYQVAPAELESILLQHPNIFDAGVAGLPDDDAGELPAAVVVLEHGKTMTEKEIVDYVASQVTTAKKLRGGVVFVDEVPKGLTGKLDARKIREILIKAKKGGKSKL
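Biochemical qHTS of compounds, final roughly 60 µM downward over six points, against 10 nM purified firefly luciferase using Km concentrations of substrates (10 uM D-luciferin, 10 uM ATP) in Tris acetate pH 7.5 buffer; luminescence output.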
Rab9 prom act: Rab9 promoter activation; AID 485297; Huh7 Rab9 promoter-luciferase reporter, luminescence, 24 h; Potency, µM (titrated, usually from 9.22 µM), for the others: at the highest dose activation, negative = inhibition, hits mostly activators; 320,000 compounds, 2.8% hits; further: % of control where 0% means no effect; nearly all actives have a fitted effect of over 60% in size
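Luminescence from Amplite-detected luciferase (10 minutes, ambient) reports Rab9 promoter activation. Before that, stable Rab9-luciferase Huh7 cells (1500/well, reduced-serum OP-MEM I plus 10% FBS) were exposed to compound for 24 hours at 37C.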
ELG1 genotox: inducers of genotoxicity in HEK293T ELG1-luciferase cells. HEK293T ELG1-luciferase reporter, luminescence, 16 h. AID 504466. Potency, µM (titrated, usually from 46 µM), for the others: at the top dose activity change, positive = activation, actives largely listed as activators. 330,000 compounds, 1.3% hits; further: % of control where 0% means no effect; nearly all actives have a fitted effect of over 60% in size
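Genotoxicity was scored as increased ELG1-luciferase reporter signal, measured by ONE-Glo luminescence (30 min, room temperature). Compound or vehicle exposure of the HEK293T reporter cells lasted 16 hr at 37°C.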
Luc counter: Kinase-Glo luciferase inhibition (counter-screen); Potency, µM (top dose mostly 38.3 µM), for the others: at the highest dose activity change, negative = inhibition, actives largely listed as inhibitors; AID 1379; 200,000 compounds, 0.28% hits; Kinase-Glo luciferase, ATP luminescence, 8 min; Q27757; further: on the % scale 0 is the no-effect control and ±100 the full control effect; nearly all actives have a fitted effect of over 60% in size
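Kinase-Glo luciferase light output from ATP and luciferin was measured with 10 uM ATP, within the enzyme's linear range. Buffer: 50 mM imidazole pH 7.2, 50 mM KCl, 7 mM MgCl2, 0.01% Tween 20, 0.05% BSA; luminescence read after 8 min at ambient temperature.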
* = called active by the depositor; ? = inconclusive; · = no result given; [ ] = another dose, or the depositor's remark. An excerpt weighted towards active compounds, which were near 7.4% of everything screened. The call rests on the fitted dose curve; in most records, active means well fitted curve in the direction sought with a large enough effect; inconclusive means small, poorly fitted or top-dose-only effect, or another doubt; inactive means no such curve, though single readings can be large; an effect the other way counts as inactive or inconclusive. Potency means the concentration at half of the fitted maximal effect.

SMILES | NPC1 promoter act | SMN2 splice enh | FLuc counter | Rab9 prom act | ELG1 genotox | Luc counter
Cc1ccc(S(=O)(=O)n2nc(-c3ccc(Cl)cc3)nc2NCc2ccco2)cc1 | 13% | ? | 6% | 14% | ? | 2%
CCOC(=O)c1ccccc1NS(=O)(=O)c1c(-c2ccc(C)cc2)csc1C(=O)OC | · | · | 0% | · | · | ·
COc1ccccc1CNC(=O)c1cc2c(-c3ccc(Cl)cc3)nn(C)c2s1 | · | 5% | -7% | · | · | ·
COC(=O)c1c(NC(=O)c2ccc(S(=O)(=O)N3CCCCC3)cc2)sc2c1CCN(C)C2 | · | · | 2% | · | · | ·
CCOC(=O)Nc1nc(C)c(C(=O)c2ccc(Cl)cc2)s1 | -5% | 24% | 5% | 2% | 0% | 16%
Nc1c(Cl)ncnc1N/N=C/c1ccc(O)cc1 | -3% | · | 13µM* | 20% | ? | ·
CCOC(=O)C1CCC(CN(Cc2cccc(Br)c2)S(=O)(=O)c2ccc(C)cc2)CC1 (configuration not stated) | · | · | -6% | · | · | ·
O=C(Nc1ncccc1O)c1cc2ccccc2o1 | 3.2µM* | · | 3.4µM* | 0.63µM* | ? | ·
CCOC(=O)C(Cc1c[nH]c2ccccc12)NC(=O)c1ccco1 (configuration not stated) | 1% | -9% | 21µM* | -10% | 20% | -6%
COC(=O)c1cc2oc3ccccc3c2n1CC(=O)Nc1cc(OC)cc(OC)c1 | · | 0% | -8% | · | · | ·
O=C(Nc1nc2ccccc2[nH]1)c1ccc(Cl)c([N+](=O)[O-])c1 | -3% | 13µM* | ? | -1% | ? | -3%
COc1cccc(C(=O)NC23CC4CC(CC(C4)C2)C3)c1 | 3% | · | 17µM* | 4% | 10% | ·
CC(C)(C)c1cc(OC(=O)c2ccccc2F)ccc1O | 1% | · | 27µM* | -2% | -1% | -1%
Cc1cc(Br)cc2c1N(Cc1ccccc1OC(C)C)C(=O)C2=O | · | 0% | ? | · | · | ·
COc1cccc(CNC(=O)c2sc3nc4n(c(=O)c3c2C)CCC4)c1 | · | · | -2% | · | · | ·
COc1cccc(/C=N/NC(=O)Cn2nc(C)c([N+](=O)[O-])c2C)c1O | -19% | · | 1% | -15% | 12% | ·
COc1ccccc1/C=C/C=C1\Oc2c(ccc(O)c2CN(C)C)C1=O | 2% | · | 3µM* | 2% | 2% | ·
CC(=O)c1cccc(NC(=O)c2ccc(C)c(S(=O)(=O)N3CCOCC3)c2)c1 | -2% | · | -2% | -2% | -3% | ·
Oc1ccc(/C=C/c2ccc3cccc(O)c3n2)cc1Br | 16% | · | 17µM* | 29% | 18µM* | ·
O=C(Nc1nnc(-c2ccc3c(c2)OCCO3)o1)C1CCCCC1 | 3.5µM* | ? | ? | 2.5µM* | ? | 1%
Cc1cccc(NC(=O)c2sc3nc4c(cc3c2N)CCCCCC4)c1C | · | -2% | 0% | · | · | ·
COc1nc(C)ccc1-c1noc(-c2cccs2)n1 | 0.56µM* | · | 1.5µM* | 0.5µM* | ? | ·
Cc1cn([C@H]2C[C@H](N=[N+]=[N-])[C@H](CO)O2)c(=O)[nH]c1=O | · | -17%[9.22 µM] | · | · | · | -3%[7.66 µM]
CCOC(=O)c1cc2c(C)n(-c3ccc(N(C)C)cc3)c(C)c2cc(C(=O)OCC)c1=O | 29% | -23% | 1.7µM* | ? | 2% | -1%
CCOC(=O)N/N=C\C=C\c1ccc2c(c1)OCO2 | ? | -8%[1.84 µM] | 13µM* | 3.2µM* | ? | -4%
SMILES | NPC1 promoter act | SMN2 splice enh | FLuc counter | Rab9 prom act | ELG1 genotox | Luc counter
CN1C(=O)N(C)C2=NNC=NC2(O)C1=O (configuration not stated) | · | -74% | · | · | · | -4%
Cc1ccc(/C=N\Nc2cn[nH]c(=O)c2Cl)cc1 | 29% | 18% | 24µM* | ? | 21µM* | -5%
O=c1[nH]c2ccccc2nc1C(F)(F)F | -2% | · | 1% | 3% | 0% | ·
Cc1cc(/C=N/NC(=O)c2ccncc2)c(C)n1-c1cccc(C(F)(F)F)c1 | -2% | · | -2% | -5% | 4% | ·
COC(=O)Cc1ccc(NC(=S)NNC(=O)c2ccccc2Br)cc1 | -2% | -10% | -1% | -1% | 0% | -1%
Cc1ccc(NC(=O)CCc2c(C)nc3cc(-c4ccccc4)nn3c2C)cc1F | · | 19% | 11µM* | · | · | ·
COc1cc(OC)c2c(=O)c(-c3ccccc3)c(C)oc2c1OC | · | -4% | · | · | · | 0%
COc1ccc(OC)c(NC(=O)COCc2cc(-c3ccco3)on2)c1 | · | · | -7% | · | · | ·
COC(=O)c1cccc(NC(=O)c2ccc3c(c2)C(=O)N(CC2CCCO2)C3=O)c1 (configuration not stated) | 3% | 13% | 24µM* | 0% | 0% | -6%
COc1ccc(CC(=O)Nc2ccc(F)c(Cl)c2)cc1S(=O)(=O)N1CCOCC1 | 0% | · | 0% | -6% | 1% | ·
COc1cc(NC(=O)c2cc(CC(C)C)on2)c(OC)cc1Cl | 12% | -14% | 0% | -3% | ? | 4%
CCOc1ccc(CCNC(=O)Cn2c(-c3cccs3)cc3ccccc32)cc1 | · | · | 0% | · | · | ·
COc1cccc(Cc2nc3ccccc3nc2SCC(=O)Nc2ccccc2F)c1 | · | · | -8% | · | · | ·
O=C(NC(=S)Nc1nc2ccccc2s1)c1ccco1 | ? | 11µM* | 1.5µM* | ? | ? | -5%
CCCOc1ccc(Oc2nc(NCC(C)C)nc(N3CCOCC3)n2)nn1 | · | -7% | 1% | · | · | ·
Cc1ccccc1NC(=O)C1Cc2ccccc2CN1C(=O)c1ccco1 (configuration not stated) | 2.8µM* | · | ? | ? | 23µM* | ·
CCSc1nc2ccccc2n1CC(=O)OC | 1% | -9% | -1% | -3% | -1% | -7%
Cc1nc(C)c(-c2nnc(-c3ccc(C(C)(C)C)cc3)o2)cc1C(=O)NN | -5% | -11% | 24µM* | 1% | -1% | 2%
O=C(/C=C/c1ccc2c(c1)OCO2)c1ccccn1 | 2.2µM* | · | 0.34µM* | 3.5µM* | ? | ·
O=[N+]([O-])c1ccccc1-c1cc(-c2ccccc2O)n[nH]1 | 14% | 3.5µM* | 8.5µM* | ? | ? | -4%
CCOc1cc2sc(N3CCC(C(=O)Nc4cc(C)cc(C)c4)CC3)nc2cc1Br | · | · | -1% | · | · | ·
COc1ccc(OC)c(CNC(=O)c2cc(=O)[nH]c3ccc(S(=O)(=O)N4CCCCC4C)cc23)c1 (configuration not stated) | · | · | -8% | · | · | ·
CCN(C(=O)c1cc2c(=O)n(CC)c3ccccc3c2s1)c1cccc(C(F)(F)F)c1 | · | 0% | 4% | · | · | ·
Cc1ccc(S(=O)(=O)Nc2ccc(NC(=O)c3cccs3)cc2)cc1 | -6% | 11µM* | -4% | -2% | -4% | -2%

Screening data: PubChem BioAssay, National Center for Advancing Translational Sciences (NCATS)
